Experimental data taken from PubChem BioAssay.
The source made the active and inactive calls.

Experiments:
Albumin (Bos taurus) = Albumin (Bos taurus) (UniProt P02769); assay: bovine serum albumin binders on microarray, profiling panel, artefact control for SMM control protein annotation, biochemical, small-molecule microarray, Alexa647 label, 635/667 nm fluorescence (AID 1118); settings: BSA-A647 binding, fluorescence 635 nm, higher = more signal;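 further: score merges 667 nm emission intensity and signal-to-noise per printed compound spot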
Sequence of Albumin (Bos taurus) (P02769 whole entry, looked up): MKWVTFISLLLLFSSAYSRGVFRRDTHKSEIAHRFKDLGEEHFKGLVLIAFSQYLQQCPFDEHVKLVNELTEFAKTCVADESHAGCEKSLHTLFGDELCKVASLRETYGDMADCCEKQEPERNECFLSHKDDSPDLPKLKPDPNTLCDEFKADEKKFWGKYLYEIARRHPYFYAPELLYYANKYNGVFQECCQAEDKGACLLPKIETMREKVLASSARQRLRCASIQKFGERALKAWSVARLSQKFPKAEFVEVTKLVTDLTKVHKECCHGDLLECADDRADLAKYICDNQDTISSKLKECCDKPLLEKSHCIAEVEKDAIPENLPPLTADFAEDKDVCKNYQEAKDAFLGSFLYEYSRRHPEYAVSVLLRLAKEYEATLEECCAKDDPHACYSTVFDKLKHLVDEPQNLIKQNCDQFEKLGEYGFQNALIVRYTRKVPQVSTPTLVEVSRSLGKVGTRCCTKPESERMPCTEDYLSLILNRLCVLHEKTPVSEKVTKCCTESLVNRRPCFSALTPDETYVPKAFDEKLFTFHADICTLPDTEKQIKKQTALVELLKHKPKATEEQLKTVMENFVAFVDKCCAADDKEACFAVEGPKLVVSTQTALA

[1] = small-molecule microarray binders of probe aXIP, primary screen, biochemical, NeuroSMM set, 635/667 nm fluorescence (AID 1119); settings: higher = more signal, called active from +8 up or from −8 down;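 further: probe is the protein aXip251-270 applied at 1 µg/mL to compound-printed slides; binding of probe to printed compounds measured as 667 nm fluorescence plus signal to noise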
[2] = small-molecule binders of probe aNOTCH3, primary screen, biochemical, small-molecule microarray, 635/667 nm fluorescence (AID 1120); settings: higher = more signal;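 further: probe is a biotin-tagged antibody raised against NOTCH3 rather than NOTCH3 protein; score merges spot fluorescence near 667 nm with spot signal to noise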
[3] = small-molecule binders of probe aNOTCH2, primary screen, biochemical, small-molecule microarray, 635/667 nm fluorescence (AID 1121); settings: higher = more signal;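 further: score merges feature fluorescence read at 667 nm with its signal to noise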
[4] = biological target: Carbonic anhydrase 2 (Homo sapiens) (UniProt P00918); assay: CAII small-molecule binders, profiling panel, biochemical, small-molecule microarray, Alexa647-labelled CAII (AID 1122); settings: CAII-A647 binding fluorescence, higher = more signal
[5] = COS7 lysate on small-molecule microarray, probe aHis, 635 nm (AID 1123); settings: COS7 cell lysate, fluorescence, higher = more signal;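 further: z-score combines 667nm fluorescence intensity with signal-to-noise per printed compound spot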
[6] = compound binding in COS7 lysate, probe aLAP1, primary screen, cell lysate, small-molecule microarray (AID 1124); settings: probe aLAP1, fluorescence, higher = more signal;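 further: lysate comes from COS7 cells expressing LAP1 and is applied at 0.3 µg/mL; score merges spot fluorescence near 667 nm with signal-to-noise over triplicate slides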
Sam68 (KHDRBS1) = assay: Sam68 small-molecule binders, primary screen, biochemical, small-molecule microarray, 635 nm fluorescence (AID 1125); settings: small-molecule microarray binding, higher = more signal;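 further: score merges 667 nm channel intensity with signal to noise over triplicate slides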
[7] = system: Chordin-like protein 2 (CHRDL2); assay: CHRDL2 small-molecule binders, primary screen, biochemical, small-molecule microarray, 635 nm fluorescence (AID 1126); settings: small-molecule microarray binding, fluorescence 635 nm; higher = more signal;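 further: printed compound slides probed with Chrdl2 protein at 4 µg/mL for 1 h at 4 C; score merges 667 nm emission intensity with signal to noise over three replicate slides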
[8] = biological target: Concanavalin-A (Canavalia ensiformis) (UniProt P02866); assay: ConA small-molecule binders, primary screen, artefact control for SMM control protein annotation, biochemical, small-molecule microarray, Alexa647 label, 635 nm (AID 1127); settings: ConA-A647 binding fluorescence, higher = more signal;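 further: z combines 667 nm emission intensity with signal-to-noise across three replicate slides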
Sequence of Concanavalin-A (Canavalia ensiformis) (P02866 whole entry, looked up): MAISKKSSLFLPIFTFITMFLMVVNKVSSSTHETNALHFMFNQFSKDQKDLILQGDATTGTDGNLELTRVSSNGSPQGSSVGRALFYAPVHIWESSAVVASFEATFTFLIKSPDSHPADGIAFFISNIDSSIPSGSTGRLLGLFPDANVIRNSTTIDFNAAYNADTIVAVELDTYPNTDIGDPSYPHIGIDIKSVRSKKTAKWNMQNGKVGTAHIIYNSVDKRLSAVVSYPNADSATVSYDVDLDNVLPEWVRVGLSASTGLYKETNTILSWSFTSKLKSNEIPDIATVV

Structure (SMILES) | composite z-score (Albumin (Bos taurus)) | composite Z-score [1] | composite z-score [2] | composite z-score [3] | composite z-score [4] | composite z-score [5] | composite z-score [6] | composite z-score (Sam68 (KHDRBS1)) | composite z-score [7] | composite z-score [8]
O=C(Cc1ccccc1)[C@H]1C2C=CCCC(c3ccccc3)=C2CN1Cc1ccccc1 (stereo not given in full) | -0.567 | -0.041 (inactive) | -0.166 | -0.179 | -0.302 | -0.328 | 0.0448 | -0.299 | 0.23 | -0.22
COc1ccc([Si](C)(C)[C@H]2[C@H](CC(=O)N3CCC[C@H]3CO)O[C@@]3(C(=O)N(Cc4ccc(N5CCOC5=O)cc4)c4ccccc43)[C@@H]2C)cc1 | -0.195 | -0.0549 (inactive) | 0.336 | -0.075 | 0.364 | 1.89 | 0.145 | 1.34 | 0.731 | 0.618
COCCOC(=O)N1C(=O)[C@@]2(c3cc(C#CCCO)ccc31)[C@H](c1ccc(OCCO)cc1)N1[C@H](c3ccccc3)[C@H](c3ccccc3)OC(=O)[C@H]1[C@@H]2C(=O)Nc1nc2ccccc2s1 | 0.648 | -0.22 (inactive) | 0.0556 | 0.02 | 0.406 | 0.556 | 0.559 | 1.31 | 0.27 | 1.13
CO[C@H]1O[C@H](CO)[C@@H](OC(=O)CCc2ccccc2)[C@@H]2OC(=O)[C@@H](Cc3ccccc3)C/C=C/C[C@H](Cc3ccccc3)C(=O)O[C@@H]12 | 0.0544 | -0.0061 (inactive) | -0.0014 | -0.0861 | 0.116 | 0.88 | 0.338 | 1.13 | 0.0642 | 0.6
C=CCOC(=O)[C@@]1(Cc2ccccc2)C[C@H]2CO[C@H](c3ccc(OC)cc3)N2C1=O | 0.484 | -0.415 (inactive) | -0.0615 | -0.107 | -0.0067 | 0.146 | 0.0469 | 0.168 | 0.194 | 0.192
CC(C)NC(=O)[C@@]1(c2ccc([N+](=O)[O-])cc2)CC(=O)N(C2CCCCC2)[C@@H]1c1ccc(CO)cc1 | 0.807 | -0.107 (inactive) | 0.325 | -0.245 | 0.729 | 2.17 | 0.94 | 1.26 | -0.0413 | 1.02
[N-]=[N+]=NCc1ccccc1[C@H]1OC(c2ccc(OCCCO)cc2)=N[C@@]1(Cc1ccccc1N=[N+]=[N-])C(=O)NCC(O)CO (stereo not given in full) | 0.992 | 0.095 (inactive) | 0.483 | -0.0859 | 0.7 | 1.8 | 0.0939 | 1.3 | -0.603 | 1.09
O=C(c1ccccc1)N1C(=O)[C@]2(Cc3ccccc31)N=C(c1ccc(OCCCO)cc1)O[C@@H]2c1ccccc1 | 0.462 | -0.129 (inactive) | 0.0691 | -0.0928 | 0.204 | 2.7 | 0.356 | 1.29 | 0.371 | 1.13
C=C(/C(=C/C[C@H](OC(C)=O)c1ccc(CO)o1)c1cnc2ccccc2c1)C(C)C | 0.899 | 0.456 (inactive) | 0.245 | -0.148 | 0.945 | 0.948 | 0.269 | 1.29 | 1.06 | 1.14
CN1C(=O)C2C=CC(C(O)c3cccn3C)N(Nc3ccc([N+](=O)[O-])cc3[N+](=O)[O-])C2C1=O (stereo not given) | 0.38 | -0.398 (inactive) | 0.0681 | 0.476 | 0.848 | 0.856 | 0.376 | -0.0879 | -0.248 | -0.0516
COc1ccc([Si](C)(C)[C@H]2[C@H](CC(=O)N3Cc4ccccc4C[C@H]3CO)O[C@@]3(C(=O)N(Cc4ccc(N5CCOC5=O)cc4)c4ccccc43)[C@@H]2C)cc1 | -0.153 | 0.949 (inactive) | -0.0106 | -0.0249 | 0.444 | 0.591 | 0.246 | 1.33 | 1.32 | 1.05
CCCCC(CC)C(O)C1C=CC2C(=O)N(c3ccccc3)C(=O)C2N1Nc1ccc(C#N)cc1 (stereo not given) | 1.02 | 0.369 (inactive) | 0.64 | 0.353 | 0.595 | 2.21 | 0.664 | 1.13 | 0.0027 | 1.2
Oc1ccc2cc[n+](Cc3cc4c(cc3Br)OCO4)cc2c1 | -1.19 | -0.399 (inactive) | -0.333 | -0.108 | 0.908 | -0.129 | -0.127 | -0.538 | -0.496 | -0.985
C=CCC(OC(C)=O)[C@@H]1[C@@H](N(Cc2ccc(-c3ccccc3)cc2)C(=O)c2ccc(-c3ccccc3)cc2)c2cc(OCCCO)ccc2N1C(=O)c1ccc2ccccc2c1 (stereo not given in full) | -0.186 | -0.473 (inactive) | -0.0208 | -0.115 | 0.212 | 0.937 | -0.129 | 0.352 | 0.0949 | -0.38
[N-]=[N+]=Nc1ccccc1C[C@@]1(C(=O)NCCN2CCOCC2)N=C(c2ccc(OCCCO)cc2)O[C@@H]1c1ccccc1N=[N+]=[N-] | 0.832 | -0.0662 (inactive) | 0.351 | -0.0211 | 0.556 | 2.51 | 0.865 | 1.3 | -0.198 | 1.04
COc1ccc(C(=O)Nc2ccc(CN3C(=O)[C@]4(O[C@H](CC(=O)N5Cc6ccccc6C[C@H]5CO)[C@@H]([Si](C)(C)c5ccc(OC)cc5)[C@@H]4C)c4ccccc43)cc2)cc1 | -0.254 | -0.236 (inactive) | -0.0377 | -0.0995 | 0.151 | 1.1 | 0.0688 | 1.17 | 1.14 | 0.67

Structure (SMILES) | composite z-score (Albumin (Bos taurus)) | composite Z-score [1] | composite z-score [2] | composite z-score [3] | composite z-score [4] | composite z-score [5] | composite z-score [6] | composite z-score (Sam68 (KHDRBS1)) | composite z-score [7] | composite z-score [8]
Cc1ccc(F)cc1S(=O)(=O)N[C@@H]1CCN(Cc2ccc(Br)cc2)C1 | 0.694 | -0.388 (inactive) | 0.122 | -0.0424 | 0.276 | -0.593 | -0.386 | -0.811 | 0.743 | -0.862
COc1ccc([Si](C)(C)[C@@H]2[C@@H](CCO)O[C@]3(C(=O)N(Cc4cccc(NC(=O)[C@H](C)O)c4)c4ccccc43)[C@H]2C)cc1 | 0.6 | 0.234 (inactive) | -0.147 | -0.0984 | 0.51 | 1.61 | 0.523 | 1.31 | -0.083 | 1.01
CCCCC(O)C1C=CC2C(=O)N(C)C(=O)C2N1N(c1ccccc1)c1ccccc1 (stereo not given) | 0.878 | 0.418 (inactive) | 0.183 | 0.0203 | 0.797 | 2.73 | 0.923 | 1.32 | -0.711 | 1.1
CCCC=C(CCC)[C@@H](NC(=O)C(C)(C)C)c1ccc(C(=O)OC)cc1 | 0.991 | 0.29 (inactive) | 0.25 | 0.0199 | 0.441 | 2.76 | 0.103 | 0.622 | -0.91 | 0.869
C=CC[C@]1(C(=O)N2CCCCC2)N=C(c2ccc(OCCCO)cc2)O[C@H]1c1ccccc1CN=[N+]=[N-] | 0.472 | 0.256 (inactive) | 0.405 | -0.147 | 0.69 | 2.31 | 0.817 | 1.3 | -0.406 | 1.1
COC(=O)[C@@]1(Cc2ccc(OC)cc2)[C@H]2c3cc(C(=O)N4CCCC4)n(CCc4c[nH]c5ccc(OC)cc45)c3C[C@H]2CN1C(=O)c1ccccc1 | 0.93 | -0.453 (inactive) | 0.319 | 0.387 | 0.711 | 2.81 | 0.8 | 1.11 | -1.04 | 0.852
[N-]=[N+]=Nc1ccccc1C[C@@]1(C(N)=O)N=C(c2ccc(OCCCO)cc2)O[C@@H]1c1ccccc1N=[N+]=[N-] | 1.01 | 0.127 (inactive) | 0.0059 | 0.0342 | 0.441 | 1.34 | -0.0264 | 0.666 | -0.359 | 0.716
CCC1=C2CN(Cc3ccccc3)[C@@H](C(=O)Cc3ccccc3)C2C=CCC1 (stereo not given in full) | 0.912 | -0.496 (inactive) | 0.0293 | -0.149 | 0.679 | 1.58 | -0.186 | 0.169 | -0.263 | 0.351
CC(=O)NCCCC[C@@H]1NC(=O)[C@@H]2C[C@H](C(=O)NCCCCCN)[C@H](c3cccc(OCCO)c3)N2C1=O | 0.379 | 0.36 (inactive) | 0.324 | 0.0181 | 0.697 | 0.812 | 0.0312 | 0.803 | 0.56 | 1.11
COCCOC(=O)N1C(=O)[C@@]2(c3cc(C#CCNC(N)=O)ccc31)[C@H](C(N)=O)[C@H]1C(=O)O[C@H](c3ccccc3)[C@H](c3ccccc3)N1[C@@H]2c1ccccc1OCCO | 0.222 | -0.327 (inactive) | 0.133 | 0.0065 | 0.3 | 1.4 | 0.521 | 1.05 | 0.743 | 1.06
CC(C)NC(=O)[C@@]1(C)c2ccccc2C(=O)N(Cc2ccc(OC(F)(F)F)cc2)[C@H]1c1ccc(CO)cc1 | 0.484 | -0.263 (inactive) | -0.367 | -0.0995 | 0.607 | 1.54 | 0.173 | 0.844 | -1.02 | -0.04
CCC#CCN(Cc1ccccc1Br)[C@H](/C=C/C1CC1)[C@@H](O)Cc1ccccc1 | 0.0902 | -0.457 (inactive) | -0.262 | -0.176 | -0.458 | -0.408 | -0.477 | -0.549 | -0.784 | -0.138
CCOC(=O)C[C@H]1[C@H](OC(=O)Cc2ccc3c(c2)OCO3)[C@@H](NC(=O)c2ccc3ccccc3n2)c2cc(OCCCO)ccc2N1C(=O)c1ccccc1 | -0.233 | 0.221 (inactive) | -0.124 | -0.18 | 0.0645 | 0.109 | -0.115 | 0.416 | 0.528 | 0.321
[N-]=[N+]=Nc1ccccc1C[C@]1(C(=O)NCC(O)CO)COC(c2ccc(OCCCO)cc2)=N1 (stereo not given in full) | 0.407 | 0.371 (inactive) | 0.0339 | -0.0482 | 0.753 | 2.09 | 0.282 | -0.206 | -1.21 | 0.832
COC(=O)C1=CC(CCCO)=CC(c2cccs2)N(C)C=C1C(=O)OC (stereo not given) | 0.445 | 0.156 (inactive) | -0.0879 | -0.115 | 0.869 | 1.17 | -0.371 | -0.213 | -0.44 | 0.34
O=C1C2C=CC(C(O)C3CC=CCC3)N(Nc3ccccc3)C2C(=O)N1c1ccccc1 (stereo not given) | 0.918 | 2.06 (inactive) | 0.366 | 0.0607 | 0.749 | 2.33 | 0.093 | 1.07 | 0.718 | 0.567
